High-throughput results (PubChem BioAssay)
Giardia killer: Small Molecules that selectively kill Giardia lamblia: qHTS; Giardia lamblia trophozoite viability; 340,000 compounds, 0.15% hits; AID 540267, 2011; activity change, % at 7.66 µM, hits read low; in the data active means activity change below about -80%; inconclusive means between about -30% and that limit;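 further: parasites exposed to compound for two days anaerobically before the ATP read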
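Media and compound were dispensed first, then trophozoites at 100 cells/well; plates sat 48 hrs at 37 deg C without oxygen before ATP luminescence reagent was added and read after 15-30 min at room temperature.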
Coupling enz: qHTS Assay for Inhibitors of Fructose-1,6-bisphosphate Aldolase from Giardia Lamblia: Coupling assay counterscreen. coupling enzyme system counterscreen, AmpLite Red fluorescence. activity change, negative = inhibition, % at 58.2 µM, hits read low. 290,000 compounds, 0.67% hits. AID 2472, 2010; in the data active means activity change below about -30%
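Counterscreen of the coupled detection system alone, without aldolase: glyceraldehyde-3-phosphate coupling enzymes plus AmpLite Red readout. Compounds at 57.5 uM final, 10 min RT preincubation, 20 min RT reaction, fluorescence 525/598 nm.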
ELG1 DNA repair: qHTS screen for small molecules that inhibit ELG1-dependent DNA repair in human embryonic kidney (HEK293T) cells expressing luciferase-tagged ELG1; 330,000 compounds, 2.3% hits; Potency, µM (highest dose often 46.1 µM), hits mostly inhibitors; AID 504467, 2011; HEK293T ELG1-luciferase reporter, luminescence, 16 h; DNA damage induced by 5-fluorouridine; further: nearly all actives have a fitted effect of over 55% in size
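Step one: seed 2,000 cells per well. Step two: pin-transfer compound or DMSO alongside 5-fluorouridine. Step three: incubate 16 hr, 37 °C, 5% CO2. Step four: add ONE-Glo, wait 30 min, read luminescence.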
Sfp inh: qHTS Assay for Inhibitors of Bacillus subtilis Sfp phosphopantetheinyl transferase (PPTase). 4'-phosphopantetheinyl transferase ffp (Bacillus subtilis), Q9F4F7. Biochemical Sfp PPTase activity, qHTS. Potency, µM, actives largely listed as inhibitors. 310,000 compounds, 3.5% hits;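 further: the enzyme is Sfp with the accession as filed and its product quenches rhodamine fluorescence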
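Compounds were incubated with enzyme (final 15 nM) for 15 min at room temperature before substrate addition started the reaction. Fluorescence at 525 nm excitation, 598 nm emission was recorded immediately and after 30 minutes.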
Numbers stand for hits; n = inactive; u = inconclusive; x = not tested or not shown. Shown are actives, neighbours in structure and some others; about 5.5% of the full set was active somewhere. Unless noted, the call rests on the fitted dose curve; in most records, active means well fitted curve in the direction sought with a large enough effect; inconclusive means small, poorly fitted or top-dose-only effect, or another doubt; inactive means no such curve, though single readings can be large; an effect the other way counts as inactive or inconclusive.

SMILES	Giardia killer	Coupling enz	ELG1 DNA repair	Sfp inh
COCCN(C(=O)CCl)C(C(=O)NC1CCCCC1)c1ccccc1C (configuration not stated)	n	n	20.6µM	n
N/C(=N\OC(=O)COc1ccc2ccccc2c1)c1ccccn1	n	n	u	89µM
Cc1cccc2c1c1ccc3c(c1n2C)C(=O)C=CC3=O	n	n	n	3.55µM
Cc1cccc(N=C2NN=C(c3c(C)[nH]c4ccccc34)CS2)c1	n	n	u	40µM
CCOc1c(Cl)cc(/C=C/C(=O)N(CC)CC(=O)Nc2ccc(NC(C)=O)cc2)cc1OC	n	x	15µM	x
O=C(NCCc1nc2ccccc2n1CCOc1ccc2ccccc2c1)C1CCCCC1	n	x	x	x
CC1(OC(=O)CCc2ccccc2)C(=O)C=C2C=C(c3ccc(C#N)cc3)N(CC3CC3)C=C2C1=O (configuration not stated)	n	n	n	n
NC(=O)c1c(NC(=O)CCCn2cnc([N+](=O)[O-])n2)sc2c1CCCC2	u	n	n	7.94µM
CC(Sc1nccn1C)C(=O)Nc1ccc(Cl)cn1 (configuration not stated)	n	x	n	x
Clc1cccc(-c2sc(Nc3ccccc3)n[n+]2-c2ccccc2)c1Cl	n	n	u	50µM
Cc1ccc(Cn2c(SCC(=O)N/N=C/c3ccc(C)o3)nc3ccccc32)cc1	n	n	n	56.2µM
N#CC1=C(N)SC(N)=C(C#N)C1c1ccnc2ccccc12	n	n	n	16µM
CCCCN(C(=O)Cn1nnc2ccccc21)C(C(=O)NCc1ccco1)c1ccncc1 (configuration not stated)	n	n	n	50µM
CN(Cc1ccc(N(C)C)cc1)C(=O)c1cc2ccccc2o1	n	n	u	n
CN(Cc1ccc(C(F)(F)F)cc1)C(=O)C1CCC(=O)N(C2CC2)C1 (configuration not stated)	u	x	n	n
Cc1occc1-c1nnc(SCCCC(=O)c2ccc(F)cc2)n1C	n	n	n	50µM
O=C(CNC(=O)C(c1ccccc1)c1ccccc1)OCC(=O)c1cccc2ccccc12	n	x	x	x
Cc1cnc(=O)[nH]c1SCc1ccccc1F	n	n	n	n
O=C(Nc1ccc(C(F)(F)F)cc1)c1cnc(N2CCN(c3ccccn3)CC2)c2ccccc12	n	n	5.2µM	n
CC1(C(=O)O)CCC(C(=O)NNC(=O)c2ccccc2Cl)C1(C)C (configuration not stated)	n	x	x	x
O=C(O)CN1C(=O)C2C3CC(C2C1=O)C1C(c2ccccc2)c2sc(=O)[nH]c2SC31 (configuration not stated)	n	n	n	n
COCCNc1ncncc1-c1c(C)noc1C	x	n	x	n
CCn1cc(C(=O)NCc2ccco2)c(=O)c2cc(S(=O)(=O)N3CCC(C)CC3)ccc21	n	n	10µM	u
COc1ccc(CCC(C)Nc2cccc(F)c2)cc1 (configuration not stated)	n	n	n	44.7µM
CC(C)Cn1c(N)c(C(=O)CSc2ncccn2)c(=O)n(C)c1=O	n	x	n	x
SMILES	Giardia killer	Coupling enz	ELG1 DNA repair	Sfp inh
O=c1cc(-c2ccccc2Cl)oc2c([N+](=O)[O-])c(O)cc(O)c12	n	n	3.7µM	n
CC(=O)Nc1ccc(C2=CC(=O)CC(C)(C)C2)cc1	n	x	u	x
COc1cccc(NC(=O)c2cc([N+](=O)[O-])ccc2NC(=O)CNCC2CCCO2)c1 (configuration not stated)	n	n	9.2µM	n
Cc1cc(C)nc(N=Nc2c(O)n(Cc3ccc(Cl)cc3)c3ccccc23)n1	n	n	23µM	n
O=S(=O)(c1cccc(Br)c1)N1CCN(c2ccnc3cc(Cl)ccc23)CC1	n	x	n	n
C=CC(C1=CC(=O)C(OC)=C(OC)C1=O)c1ccccc1 (configuration not stated)	x	-80	x	1.8µM
O=C1C(=NO)C(c2ccccc2)Oc2ccccc21 (configuration not stated)	n	x	x	x
Cc1sc2nc(SCC(=O)NCc3ccco3)n(-c3ccccc3)c(=O)c2c1C	n	n	u	n
CCOC(=O)CNC(=O)CSc1nc(-c2ccccc2)ns1	n	n	n	18µM
CN(CC(=O)Nc1ccc(F)c(F)c1F)C(=O)c1cc(-c2ccncc2)nc2ccccc12	n	x	23µM	x
O=S(=O)(NCCNS(=O)(=O)c1cccs1)c1cccs1	n	n	n	n
